Source: PubChem BioAssay AID1863 (Southern Research Specialized Biocontainment Screening …, 2009)
Values joined by “and” are separate entries in the source; they are usually repeats but may differ in a detail not shown here. Equal values may be shown once. Screen size: about 300,000 compounds; about 480 (0.16%) were called active.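 How the source made its calls: active means inhibition over 29.93%, a cutoff 3 SD above the screen mean, later confirmed by dose response; inconclusive means inhibition over 29.93% but no dose response follow-up; inactive means inhibition at most 29.93% or unconfirmed.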 Not all results are given here. Entries with a potency or affinity are not part of this list.

Experiment: PhoP-dependent GFP reporter repression – Salmonella Typhimurium, primary screen (AID 1863);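 further: 0% = low Mg2+ inducing control and 100% = high Mg2+ repressing control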
Settings: S. Typhimurium PhoP-regulated promoter GFP reporter, 4 h; at 50 µM; hits give high values

inhibition, inactive:
O=C(CS(=O)(=O)c1ccccc1)NC1CCCCC1 -0.8%
CC(CC(=O)Nc1ccccc1)NCCCN1CCCC1=O (configuration not stated) -13.5%
COc1ccc(C(=O)Nc2ccccc2C(=O)N2CCCCC2C)cc1 (configuration not stated) -7.49%
Cc1ccc(S(=O)(=O)N2CC(=NN=C(N)N)C2)cc1 6.04%
NC(N)=NN=C1CCC(c2ccccc2)CC1 (configuration not stated) -4.95%
COc1ccc(/C=N/NC(=O)c2ccc(COc3ccccc3Cl)o2)cc1 2.77%
CC(=O)Nc1ccc(Nc2nnc(-c3ccc(C)c(S(N)(=O)=O)c3)c3ccccc23)cc1 -2.89%
CC(C)(C)C1=CC(=O)C(N2CCOCC2)=CC1=O -2.73%
CC1=C(C)C(=O)C(N2CCOCC2)=CC1=O -8.01%
CC(NC(=O)COc1ccc(Oc2ccccc2)cc1)C(=O)O (configuration not stated) -6.64%
CC(=O)c1cccc(NC(=O)Nc2ccccc2)c1 4.67%
COc1ccc(C(NC(C)=O)c2cc(Cl)c3cccnc3c2O)cc1OC (configuration not stated) 3%
CCC(=O)NC(c1ccc(OC)cc1)c1cc(Cl)c2cccnc2c1O (configuration not stated) 2.08%
CN1CCN(C(c2ccc(C(F)(F)F)cc2)c2ccc3cccnc3c2O)CC1 (configuration not stated) 0.72%
O=C(NC(c1ccc(Cl)cc1)c1cc(Cl)c2cccnc2c1O)c1cccnc1 (configuration not stated) 6.03%
CCOC(=O)N1CCN(S(=O)(=O)c2cccc3cccnc23)CC1 -11%
Oc1c(C(c2ccc(Cl)cc2)N2CCCC2)cc(Cl)c2cccnc12 (configuration not stated) 4.49%
CN1CCN(C(c2cccnc2)c2ccc3cccnc3c2O)CC1 (configuration not stated) -7.68%
OCCN1CCN(C(c2cccs2)c2ccc3cccnc3c2O)CC1 (configuration not stated) -47.6%
CCC(c1nnnn1C(C)(C)CC)N(CCCN1CCOCC1)Cc1cc2cccc(C)c2[nH]c1=O (configuration not stated) 1.45%
CCn1nc(C)c(/C=N/NC(=O)Cn2nc(C)cc2C)c1C -4.2%
CCCCNC(=O)c1cc(-c2ccc(OC)c(OC)c2)on1 3.01%
Cc1c(C#N)c(N)nc2c3c(sc12)NC(=O)CC3c1ccccc1 (configuration not stated) -5.65%
COc1cccc(NC(=O)c2cc([N+](=O)[O-])ccc2NCc2cccnc2)c1 -4.37%
CCOC(=O)c1cn(CC(=O)Nc2cccc(F)c2)nn1 -11.4%
O=C(Cn1c(C(=O)O)cc2ccccc21)c1ccccc1 -2.79%
Cc1ccc(N2C(=O)N(CC(=O)N3CCOCC3)C(=O)C2C)cc1 (configuration not stated) 2.04%
COC(C(=O)Nc1ccnn1C1CCN(C(=O)c2ccc(C)cc2)CC1)c1ccccc1 (configuration not stated) 5.45%
O=S1(=O)CCOC[C@H](CC2CCCCC2)N1Cc1cccc(C(F)(F)F)c1 9.84%
CC(=O)NC(c1ccc(C)cc1)c1cc(Cl)c2cccnc2c1O (configuration not stated) -1.88%
COc1ccc(C(NC(C)=O)c2cc(Cl)c3cccnc3c2O)cc1 (configuration not stated) 5.56%
Oc1c(C(c2ccccn2)N2CCC(Cc3ccccc3)CC2)cc(Cl)c2cccnc12 (configuration not stated) -3.77%
CC(=O)NC(c1ccccc1)c1cc(Cl)c2cccnc2c1O (configuration not stated) 18.9%
CCOc1ccc(C(Nc2cccnc2)c2cc(Cl)c3cccnc3c2O)cc1 (configuration not stated) 3.11%
CCC(=O)NC(c1cccs1)c1cc(Cl)c2cccnc2c1O (configuration not stated) 14.8%
O=C(NC(c1ccccc1)c1cc(Cl)c2cccnc2c1O)c1cccnc1 (configuration not stated) -10.8%
CCCc1cc(=O)[nH]c(SCC(=O)Nc2ccc(Br)cc2)n1 -7.86%
CC1CCN(S(=O)(=O)c2ccc3c(c2)c(=O)c(C(=O)NCc2ccccc2Cl)cn3C)CC1 5.92%
Cc1cccc(/C=C/C(=O)c2cc(Br)ccc(=O)c2O)c1 23.4%
O=C(/C=C/c1ccccc1Cl)c1ccc[nH]1 11.1%
O=C(/C=C/c1ccc(O)c(O)c1)c1ccccc1O -12%
Cc1ccc(/C=C/C(=O)c2ccccc(=O)c2O)c(C)c1 7.66%
Cc1ccc2occ(/C=C/C(=O)c3ccccc3O)c(=O)c2c1 1.62%
O=C(/C=C/c1ccccc1Cl)c1ccc(O)cc1 2.4%
C=CCNC(=O)CSc1nnc(-c2ccccn2)n1Cc1ccccc1 7.3%
CCOC(=O)c1ccc(NC(=O)c2ccccc2N(C)S(=O)(=O)c2ccccc2)cc1 1.33%
Cc1ncc(CSCC(=O)Nc2cc(C(F)(F)F)ccc2Cl)c(CO)c1O 3.52%
C=C1CCC(OC(C)=O)C2(C)CCC3C(C)C(=O)OC3C12O (configuration not stated) 5.69%
CC[N+](C)(C)CCN(Cc1ccc(Cl)cc1)c1ccccn1 1.17%
COc1ccc(CN(CCN(C)C)c2ccccn2)cc1 5.26% and 0.005%
Cc1cccc(CCNC(=O)CN(C)S(=O)(=O)c2ccc3c(c2)c(=O)n(C)c(=O)n3C)c1 10.3%
Cc1ccc(N2C(=O)N(Cc3ccccc3C)c3ccccc3S2(=O)=O)cc1 3.76%
O=C(N/N=C/c1ccc(O)c2ncccc12)c1cccc(Br)c1 -1.53%
Cc1ccc(N=Nc2ccc(O)c3ncccc23)cc1 0.67%
Oc1ccc(F)c2cccnc12 -2.12%
Cc1ccccc1N=Nc1ccc(O)c2ncccc12 -2.25%
CN(c1ccc(C(=O)Nc2ccccc2C(=O)N2CCCC2)cc1)S(C)(=O)=O 1.89%
CCn1c(C(=O)O)c(CC(=O)Nc2ccccc2OC)c2ccccc21 -3.77%
CCC/C=C1/CCCOC(C(=O)NCc2ccccn2)(C(F)(F)F)C1 (configuration not stated) 4.57%
COC(=O)c1ccccc1NC(=O)Nc1ncccc1C 8.31%
C=CCn1c(-c2sc3nc(C)cc(C)c3c2N)n[nH]c1=S 1.92%
CN(Cc1ccccc1)S(=O)(=O)c1ccc(Cl)c(C(=O)NCCc2ccccn2)c1 -2.89%
